Records with an inconclusive call do not appear. Where a call stands in place of a potency, no number is given. Active and inactive are the calls of the source. The call rests on the fitted dose curve; in most records, active means well fitted inhibition curve with a large enough effect; inconclusive means small, poorly fitted or top-dose-only effect; inactive means flat fitted curve, though single readings scatter.

The text below walks through data of PubChem BioAssay (NCATS).
Potency means the concentration at half of the fitted maximal effect.

In the test the test system is CP286. In words: qHTS profiling for inhibitors of Plasmodium falciparum proliferation (AID 504749). Further: nearly all actives have a fitted effect of over 60% in size. As to conditions: P. falciparum in erythrocytes, SYBR Green DNA, 72 h; series mostly up to 28.7 µM. A digest of the protocol:
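Three-day growth assay of blood-stage parasites in erythrocytes (0.3% parasitemia, 2.5% hematocrit) at 37 C, 5% CO2, quantified by SYBR Green DNA staining after overnight detergent lysis.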
Take `O=C(CCCN1CCC(n2c(=O)[nH]c3ccccc32)CC1)c1ccc(F)cc1`: the Potency was 2 µM (active).
Next, `CC[C@]1(O)CC[C@H]2[C@@H]3CCC4=CCCC[C@@H]4[C@H]3CC[C@@]21C`: “inactive”; `Cc1c(Cl)c(=O)oc2cc(OP(=O)(OCCCl)OCCCl)ccc12`: 11.2 µM (active).
`CN1C(=O)CN=C(c2ccccc2)c2cc([N+](=O)[O-])ccc21`: the Potency result is “inactive”.
Next, `CCCCCCCCC(=O)NCc1ccc(O)c(OC)c1`: “inactive”; `c1cc2c(c(N3CCNCC3)c1)OCCO2`: “inactive”.
In the case of `C=CCOC(Cn1ccnc1)c1ccc(Cl)cc1Cl` (stereo unspecified), the Potency was 11.2 µM (active).
As for `CC(Cc1ccccc1)NCc1ccccc1Cl` (stereo unspecified), the Potency result is “inactive”.
Turning to `COc1ccc(CN2CCNCC2)c(OC)c1OC`, the Potency entry is “inactive”.
Turning to `Nc1ccc(N)cc1`, the Potency entry was “inactive”.
On to `Clc1ccc(CO/N=C(\Cn2ccnc2)c2ccc(Cl)cc2Cl)c(Cl)c1`, for which the Potency is 5.62 µM (active).
To `C[C@]12Cc3nonc3C[C@@H]1CC[C@@H]1[C@@H]2CC[C@@]2(C)[C@H]1CC[C@]2(C)O` belongs “inactive”; to `ClC1=C(Cl)C2(Cl)C(CBr)CC1(Cl)C2(Cl)Cl` (stereo unspecified), “inactive”.
To `CNC(=O)Oc1cccc2ccccc12` belongs “inactive”; to `N#Cc1nn(-c2c(Cl)cc(C(F)(F)F)cc2Cl)c(N)c1S(=O)C(F)(F)F` (stereo unspecified), 5.01 µM (active); to `COC(=O)C1=CCCN(C)C1`, “inactive”.
Next, `COCC(=O)N(c1c(C)cccc1C)C(C)C(=O)OC` (stereo unspecified): “inactive”; `COc1ccc(C(=O)N2CCCC2=O)cc1`: “inactive”.
As for `Oc1c(Br)cc(Br)cc1Br`, the Potency result was “inactive”.
As to `CC(C)(O)C(Cl)(Cl)Cl`, the Potency was 5.62 µM (active).
Next, `CN1CCc2cc(Cl)c(O)cc2[C@H]2c3ccccc3CC[C@@H]21`: 11.2 µM (active).
